In the library only some 5.2% were active in any assay of this set; here they are far more common.
Tau fibril ThT: inhibitors of human tau fibril formation, thioflavin T binding. recombinant tau K18 P301L, heparin-induced fibrillization, ThT fluorescence. Potency, µM (titrated, usually from 57.4 µM), usual class: inhibitors. AID 1460. 270,000 compounds, 2.1% hits. P10636; note: nearly all actives have a fitted effect of over 55% in size
Target sequence (P10636 561-689 P618L limits assumed): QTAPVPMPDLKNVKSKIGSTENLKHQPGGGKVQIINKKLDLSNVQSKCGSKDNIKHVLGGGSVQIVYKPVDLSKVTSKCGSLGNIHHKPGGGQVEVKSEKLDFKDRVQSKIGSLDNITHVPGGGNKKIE
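K18 P301L tau (15 uM + 0.24 uM Alexa 594-tagged), heparin 20 uM, NaOAc pH 7, 6 h 37 C; ThT 30 uM, 1 h RT, ex 450/em 510 nm.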
Sfp PPTase inh: blocks B. subtilis Sfp PPTase activity. Q9F4F7. Biochemical Sfp PPTase activity, qHTS. Potency, µM, usual class: inhibitors. 310,000 compounds, 3.5% hits. AID 1490;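 note: the enzyme is Sfp with the accession as filed and its product quenches rhodamine fluorescence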
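Reaction rates are the 30-min fluorescence difference (ex 525, em 598 nm) in wells containing 15 nM Sfp, 5 uM rhodamine-CoA and 12.5 uM BHQ-2-YbbR at pH 7.6 with 10 mM MgCl2.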
Coupling enz: inhibits coupling enzyme system, counter-screen for aldolase hits; coupling enzyme system counterscreen, AmpLite Red fluorescence; activity change, negative = inhibition, % at 58.2 µM, hits read low; 290,000 compounds, 0.67% hits; AID 2472; in the data active = activity change below about -30%
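First, compound is pin-transferred into glyceraldehyde-3-phosphate coupling-enzyme reagent at 57.5 uM final and held 10 min at RT. Next, substrate, coupling system and AmpLite Red are added. After 20 min RT, fluorescence (525/598 nm) is read.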
Tau fibril FP: inhibitors of human tau fibril formation | P10636 | K18 P301L tau heparin fibrillization, Alexa594 FP, 6 h | Potency, µM (top dose mostly 57.7 µM), usual class: inhibitors | 280,000 compounds, 0.39% hits | AID 1468; note: nearly all actives have a fitted effect of over 55% in size
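Recombinant K18 P301L […], labeled with Alexa 594 at 0.24 uM over 15 uM unlabeled; heparin inducer 20 uM final; 37 C, 6 hr; FP endpoint.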
Tau fluor cs: counter-screen for tau fibril formation inhibitors | 280,000 compounds, 0.93% hits | tau K18 P301L (four-repeat tau fragment) Alexa594 fluorescence, heparin fibrillization | AID 1463 | Potency, µM (titrated, usually from 57.7 µM); note: nearly all actives have a fitted effect of over 55% in size
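Human K18 P301L tau (15 uM unlabeled plus 0.24 uM Alexa 594-labeled, final) in 100 mM sodium acetate pH 7 was mixed with compound and 20 uM heparin and incubated 6 hr at 37 C.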
Of the large screens only hits and unclear results are named; the others gave an inactive call; ! = repeats disagree; [ ] = remark or other dose. Unless noted, calls come from the whole dose curve; as a rule, active = well fitted curve in the direction sought with a large enough effect; inconclusive = small, poorly fitted or top-dose-only effect, or another doubt; inactive = no such curve, though single readings can be large; an effect the other way counts as inactive or inconclusive.

FC(F)(F)c1ccccc1NC(=S)Nc1cccc2cnccc12	Tau fibril ThT 22µM, Sfp PPTase inh 20µM, Tau fibril FP inconclusive
COc1ccc(CCNc2nc(C)c(C(C)=O)s2)cc1OC	Sfp PPTase inh 16µM (no result: Tau fibril ThT, Tau fibril FP, Tau fluor cs)
COC(=O)c1ccc(NC(=O)N2CCC(CN3CCc4ccccc4C3)CC2)cc1	none (no result: Sfp PPTase inh, Coupling enz)
COc1ccc(CNC(=O)c2sc3nc4n(c(=O)c3c2C)CCCCC4)cc1	none (no result: Sfp PPTase inh, Coupling enz)
CCc1ccc2nc3sc(C(=O)N4CCc5ccccc54)c(N)c3cc2c1	Tau fibril ThT inconclusive
O=C(O)c1ccc(Cl)c(S(=O)(=O)Nc2ccc3cn[nH]c3c2)c1	Sfp PPTase inh inconclusive, Coupling enz -71
O=C(NCc1cccs1)c1ccc(CSc2nc3ccncc3n2Cc2cccc(F)c2)cc1	none (no result: Sfp PPTase inh, Coupling enz)
Cc1ccc(-c2csc(=S)n2CC(=O)OCC(=O)NCc2ccco2)cc1	Sfp PPTase inh 22µM
C[C@@](Cc1ccccc1)(C(=O)O)N1C(=O)c2ccc(C(=O)O)cc2C1=O	none (no result: Tau fibril ThT, Tau fibril FP, Tau fluor cs)
Cc1ccccc1C(=O)NNC(=O)/C=C\C(=O)O	Sfp PPTase inh 22.4µM
Cn1ncc([N+](=O)[O-])c1C(=O)N/N=C/c1ccc(F)cc1	none
CCCc1nnc(NC(=O)CSc2nc3ccccc3[nH]2)s1	none
CC(C)(C)c1nn(-c2ccccc2)c2[nH]c(=O)c(CNc3ccc4c(c3)OCCO4)cc12	Tau fibril ThT inconclusive, Tau fluor cs inconclusive
Cc1ccc(CNC(=O)C2CCN(S(=O)(=O)c3c(C)noc3/C=C/c3ccco3)CC2)cc1	Sfp PPTase inh 40µM
Cc1cnc(CNc2cc(-c3ccccc3C(F)(F)F)ncn2)cn1	none (no result: Tau fibril ThT, Tau fibril FP, Tau fluor cs)
COc1cc(OC)cc(-c2nc3nc(C)c(CCC(=O)Nc4ccc(F)cc4F)c(C)n3n2)c1	Tau fibril ThT inconclusive, Tau fluor cs inconclusive (no result: Sfp PPTase inh, Coupling enz)
O=C(NNc1nc2c(F)cc(F)cc2s1)C1COc2ccccc2O1 (stereo not drawn)	none
O=C1NC(=O)/C(=C/c2ccc(-c3cc(C(=O)O)ccc3Cl)o2)S1	Sfp PPTase inh 32µM (no result: Tau fibril ThT, Tau fibril FP, Tau fluor cs)
CN1/C(=C\C(=O)c2ccco2)C(C)(C)c2ccccc21	Tau fibril ThT inconclusive, Sfp PPTase inh inconclusive
N=C1S/C(=C\c2ccco2)C(=O)N1c1ccc2c(c1)OCO2	Tau fibril ThT 15.8µM, Sfp PPTase inh inconclusive, Tau fluor cs inconclusive
CC(C)c1ccc(/C=N/N2CCCCC2)cc1	Sfp PPTase inh 63µM
CC(C)(C)C(=O)NC(=S)Nc1sc2c(c1C(N)=O)CCC2	Sfp PPTase inh 45µM
Nc1c(Br)cc2oc(-c3ccccc3)nc2c1Br	none
Cc1cnc(SCCc2ccncc2)nc1C	Tau fibril ThT inconclusive, Sfp PPTase inh 11µM
CCc1c(C)sc(NC(=S)Nc2cccnc2)c1C(=O)OC	Sfp PPTase inh 20µM, Tau fluor cs inconclusive
Cc1sc2nc(SCC(=O)NCc3ccco3)[nH]c(=O)c2c1C	none
CCCOC(=O)CSc1nnc(-c2ccccc2)o1	none (no result: Sfp PPTase inh, Coupling enz)
COc1ccc(-c2cc(-c3cccs3)c(C#N)c(SCC(=O)NCc3ccco3)n2)cc1	Sfp PPTase inh 56.2µM
CCC(=O)/C=C1/Sc2ccc(OC)cc2N1CCO	none
COc1ccc(CCNc2nc(-c3ccc(F)cc3)c(CC(=O)O)s2)cc1OC	Sfp PPTase inh 35µM (no result: Tau fibril ThT, Tau fibril FP, Tau fluor cs)
O=C(Nc1ccccc1)Nc1nnc(CSCc2ccccc2Cl)s1	Tau fibril FP 10µM, Tau fluor cs inconclusive
CCOc1ccc(NC(=O)c2cnn3c2NC(C)=C(C(=O)Nc2ccc(Cl)cc2)C3c2ccc(OC)c(OC)c2)cc1 (stereo not drawn)	Tau fluor cs inconclusive (no result: Sfp PPTase inh, Coupling enz)
CCN1C(=O)/C(=C2\SC(=S)N(NC(=O)c3ccccc3O)C2=O)c2ccccc21	Tau fibril ThT 20µM, Tau fibril FP inconclusive, Tau fluor cs 20µM[quencher]
CC(=O)c1cccc(NC(=O)c2cnn(-c3cccc(C)c3)c2-n2cccc2)c1	none (no result: Sfp PPTase inh, Coupling enz)
CCc1ccccc1NC(=O)c1ccc2nc(C(C)C)oc2c1	none (no result: Sfp PPTase inh, Coupling enz)
